The source of these data is PubChem BioAssay (Tox21).

Records with an inconclusive call do not appear. The source made the active and inactive calls. Unless noted, calls come from the whole dose curve.

Test [1] can be described thus: Nuclear factor erythroid 2-related factor 2/antioxidant responsive element (Nrf2/ARE) small molecule agonists: qHTS cell viability counter screen in human keratinocytes (AID 1919968; active = well fitted curve in the direction sought with a large enough effect in the repeat runs; an effect the other way counts as inactive or inconclusive; note: nearly all actives have a fitted effect of over 55% in size). Put shortly: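 Fluorescence read-out from CellTiter-Fluor after 1 h at 37 C. Wells held HaCaT-derived ARE-luciferase reporter cells (1,500/well) treated 23 h with DMSO-dissolved compounds. Run in the same wells as the luciferase agonist read.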
On the technique in general: Quantitative high-throughput screening tests each substance at several concentrations.

Test [2] in a line: Nuclear factor erythroid 2-related factor 2/antioxidant responsive element (Nrf2/ARE) small molecule agonists: luciferase reporter gene qHTS assay in human keratinocytes (AID 1919969). Note: nearly all actives have a fitted effect of over 35% in size. A general note: A reporter such as luciferase makes a cellular process visible.
The target of test [3] is Gonadotropin-releasing hormone receptor (Homo sapiens) (UniProt P30968). Put plainly: Human gonadotropin-releasing hormone receptor (GnRHR) small molecule agonists, calcium flux assay in GnRHR-HEK293 cells (AID 1920063). Note: nearly all actives have a fitted effect of over 35% in size. In a few lines: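 Calcium-dye fluorescence, Ex/Em=480/540, recorded every 1 sec over 3 min after compound addition to GnRHR-HEK293 cells. Cells had been seeded 18 hours earlier and dye-loaded for 1 hour at 37 C. Fifteen concentrations, triplicates.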
Sequence of Gonadotropin-releasing hormone receptor (Homo sapiens) (P30968 whole entry, looked up): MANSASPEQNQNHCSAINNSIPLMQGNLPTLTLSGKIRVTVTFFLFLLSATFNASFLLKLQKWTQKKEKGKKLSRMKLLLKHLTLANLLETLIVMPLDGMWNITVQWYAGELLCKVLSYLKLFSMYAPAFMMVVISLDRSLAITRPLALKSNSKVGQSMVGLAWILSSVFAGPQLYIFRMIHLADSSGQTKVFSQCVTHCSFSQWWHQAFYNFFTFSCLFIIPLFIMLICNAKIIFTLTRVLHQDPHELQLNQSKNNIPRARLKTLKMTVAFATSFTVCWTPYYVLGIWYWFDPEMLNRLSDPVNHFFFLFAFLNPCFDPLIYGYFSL

The target in test [4] is KiSS-1 receptor (Homo sapiens) (UniProt Q969F8). Put plainly: Human kisspeptin (KISS1R) small molecule agonists, calcium flux assay in KISS1R-HEK293 cells (AID 1920064; active = well fitted curve in the direction sought with a large enough effect in the repeat runs; an effect the other way counts as inactive or inconclusive). In a few lines:
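Calcium flux read-out: kinetic fluorescence at Ex/Em=480/540, 1 s intervals over 3 min, after pin-tool compound addition to dye-loaded KISS1R-HEK293 cells. Fifteen concentrations, triplicates.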
Background: Calcium flux is commonly read through the fluorescence of an indicator in the cells.

A short description of test [5]: G protein-coupled receptor (GPCR) small molecule agonists, calcium flux assay: HEK293 wild type cell line counter screen (AID 1920065). Put shortly:
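Agonist mode; 18 h seeding at 37 C, 1 h dye load at 37 C; compounds pinned from DMSO, ATP as positive control; kinetic fluorescence 480/540 nm, 3 min, 1 s reads; 15 concentrations, triplicate.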

The nature of test [6]: p53 small molecule agonists, cell-based qHTS assay with human liver microsomes (AID 1963577).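 Note: p53 response element beta-lactamase reporter cells with liver microsomes plus NADPH.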 In a few lines: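 p53RE-bla cells; 5 h settle, 37 C/5% CO2; cpd + HLM 0.5 mg/mL + NADPH 0.5 mg/mL (final); 16 h 37 C; LiveBLAzer 2 h RT dark; fluorescence readout.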
A short description of test [7]: p53 small molecule agonists, cell-based qHTS assay with rat liver microsomes (AID 1963578). In a few lines: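 Rat liver microsome activation: microsomes 0.5 mg/mL, NADPH 0.5 mg/mL final; p53RE-bla cells, 16 h 37 C; LiveBLAzer readout, 2 h RT dark.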
Test [8] can be described thus: p53 small molecule agonists, cell-based qHTS assay with human liver microsomes: qHTS cell viability counter screen (AID 1963579). Note: nearly all actives have a fitted effect of over 45% in size. In a few lines: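 Luminescent CellTiter-Glo read-out, 30 min at room temperature, gauged cytotoxicity in p53RE-bla cells exposed 16 h at 37 C to DMSO-dissolved compounds with metabolic activation by human liver microsomes and NADPH, each 0.5 mg/mL final.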

Test [9] in a line: p53 small molecule agonists, cell-based qHTS assay with rat liver microsomes: qHTS cell viability counter screen (AID 1963580). Note: nearly all actives have a fitted effect of over 45% in size. Put shortly: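 Rat liver microsome (0.5 mg/mL final) and NADPH (0.5 mg/mL final) co-incubation with compounds for 16 h at 37 C on HCT-116 p53RE-bla cells; cytotoxicity taken from intracellular ATP luminescence.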
Test [10] in a line: p53 small molecule agonists, cell-based qHTS assay (AID 1963582; active = well fitted activation curve with a large enough effect in the signal ratio in the repeat runs, not every such curve was filed as active; the % refers to the signal ratio). In a few lines: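 Fluorescence intensity read-out of a beta-lactamase reporter under a p53 response element. Cells were exposed to DMSO-dissolved compounds for 16 h at 37 C, then developed with FRET substrate for 2 h at RT.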
Test [11] concerns the target Muscarinic acetylcholine receptor M1 (Homo sapiens) (UniProt P11229). Description: Cholinergic receptor muscarinic 1 (CHRM1) small molecule antagonists, cell-based qHTS assay (AID 1963588). Note: nearly all actives have a fitted effect of over 40% in size. In a few lines: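 Compounds were tested at 15 concentrations in three independent runs. Dye-loaded CHRM1-CHO cells were exposed 5 min at room temperature before stimulation by acetylcholine added at 50nM. Intracellular calcium was read kinetically on FDSS for 3 min.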

Test [12] has the same target. Put plainly: Cholinergic receptor muscarinic 1 (CHRM1) small molecule agonists, cell-based qHTS assay (AID 1963589). Note: nearly all actives have a fitted effect of over 35% in size. In a few lines: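 Calcium flux read-out: kinetic fluorescence at 1 sec intervals after pin-tool compound addition to dye-loaded CHRM1-CHO cells (human M1). Agonist mode; 15 concentrations tested in triplicate independent runs.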
Test [13] can be described thus: cAMP Responsive Elements (CRE) small molecule agonists, cell-based qHTS assay (AID 1963590). Note: potency is the fitted concentration of half-maximal effect. In a few lines:
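Beta-lactamase reporter readout: LiveBLAzer B/G FRET substrate, 2 h at room temperature, added after 3 h compound treatment of CRE-bla HEK 293T cells at 37 C/5% CO2.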

The nature of test [14]: cAMP Responsive Elements (CRE) small molecule antagonists, cell-based qHTS assay (AID 1963591; active = well fitted inhibition curve with a large enough effect in the signal ratio in the repeat runs, not every such curve was filed as active; the % refers to the signal ratio). In a few lines: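 HEK293T CRE-bla; 18 h preincubation; compound pin-transfer; NKH477 0.25 uM final, 3 h, 37 C; LiveBLAzer FRET substrate 2 h RT.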
Test [15] addresses Beta-2 adrenergic receptor (Homo sapiens) (UniProt P07550). Description: Adrenergic beta2 receptor (ADRB2) small molecule antagonists, cell-based qHTS assay (AID 1963592). Note: series mostly up to about 92 µM; nearly all actives have a fitted effect of over 50% in size. In a few lines:
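Assay format: CHO-ADRB2 cells, 18-20hr seeding at 37C/5% CO2, then compound plus 1nM isoproterenol agonist mix for 0.5hr RT. Homogeneous time-resolved fluorescence cAMP detection after 1hr, expressed as 665/615 nm ratio.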

Test [16] has the same target. Description: Adrenergic beta2 receptor (ADRB2) small molecule agonists, cell-based qHTS assay (AID 1963593).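 Note: CHO cells stably overexpressing human ADRB2.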 In a few lines: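 CHO cells stably over-expressing ADRB2 were plated overnight at 37C, then dosed with compounds plus a stimulation mix containing 100uM IBMX and 25uM Ro-20-1724 for 0.5hr at room temperature. cAMP was measured by HTRF competition, 1hr.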
The target in test [17] is D(2) dopamine receptor (Homo sapiens) (UniProt P14416). Description: Dopamine D2 receptor (DRD2) small molecule agonists, cell-based qHTS assay (AID 1963594). Note: nearly all actives have a fitted effect of over 35% in size. In a few lines:
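cAMP accumulation in DRD2-HEK293 cells measured by HTRF after 1 h detection; compounds added 10 min before NKH477 (200nM […]) forskolin-analogue stimulation, 30 min at room temperature, with Ro20-1724 present at 0.1 mM final.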

Test [18] shares this target. Description: Dopamine D2 receptor (DRD2) small molecule antagonists, cell-based qHTS assay (AID 1963595; active = well fitted inhibition curve with a large enough effect in the signal ratio in the repeat runs, with a control signal flat; the % refers to the signal ratio; note: potency is the fitted concentration of half-maximal effect). Put shortly:
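HEK293 cells stably expressing DRD2 were preincubated with 0.1 mM Ro20-1724, then with compound for 10 min at room temperature. Cells were stimulated with 200 nM NKH477 plus 12 nM quinpirole for 30 min, and cAMP was read by HTRF.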

A short description of test [19]: p53 small molecule agonists, cell-based qHTS assay: qHTS cell viability counter screen (AID 1963581). Note: nearly all actives have a fitted effect of over 45% in size. In a few lines:
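Cytotoxicity read-out: ATP-based luminescence (CellTiter-Glo, 30 min RT) measured in the same wells as the p53 reporter assay, HCT-116 p53RE-bla cells, 16 h compound exposure at 37 C.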

Test [20] addresses 5-hydroxytryptamine receptor 2A (Homo sapiens) (UniProt P28223). Description: 5-hydroxytryptamine receptor 2A (HTR2A) small molecule agonists, cell-based qHTS assay (AID 1963587). Note: nearly all actives have a fitted effect of over 30% in size. In a few lines: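 Kinetic calcium-flux fluorescence (2 min, 1 sec intervals) after compound addition in agonist mode. HTR2A-CHO cells were cultured 18 h, then dye-loaded 1 h at 37 C.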

Sequence of Muscarinic acetylcholine receptor M1 (Homo sapiens) (P11229 whole entry, looked up): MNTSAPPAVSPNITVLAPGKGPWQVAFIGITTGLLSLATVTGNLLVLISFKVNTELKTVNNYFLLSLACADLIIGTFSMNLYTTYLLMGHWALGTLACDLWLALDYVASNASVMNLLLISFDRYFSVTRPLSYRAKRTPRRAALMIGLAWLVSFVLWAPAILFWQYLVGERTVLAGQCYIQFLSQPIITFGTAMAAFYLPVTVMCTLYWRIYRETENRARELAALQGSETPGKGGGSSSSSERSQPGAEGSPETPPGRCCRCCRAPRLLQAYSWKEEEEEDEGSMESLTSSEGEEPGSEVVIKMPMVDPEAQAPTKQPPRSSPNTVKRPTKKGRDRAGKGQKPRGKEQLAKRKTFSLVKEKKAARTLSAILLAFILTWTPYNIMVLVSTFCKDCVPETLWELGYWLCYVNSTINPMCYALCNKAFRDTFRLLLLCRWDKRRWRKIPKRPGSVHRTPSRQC
Sequence of Beta-2 adrenergic receptor (Homo sapiens) (P07550 whole entry, looked up): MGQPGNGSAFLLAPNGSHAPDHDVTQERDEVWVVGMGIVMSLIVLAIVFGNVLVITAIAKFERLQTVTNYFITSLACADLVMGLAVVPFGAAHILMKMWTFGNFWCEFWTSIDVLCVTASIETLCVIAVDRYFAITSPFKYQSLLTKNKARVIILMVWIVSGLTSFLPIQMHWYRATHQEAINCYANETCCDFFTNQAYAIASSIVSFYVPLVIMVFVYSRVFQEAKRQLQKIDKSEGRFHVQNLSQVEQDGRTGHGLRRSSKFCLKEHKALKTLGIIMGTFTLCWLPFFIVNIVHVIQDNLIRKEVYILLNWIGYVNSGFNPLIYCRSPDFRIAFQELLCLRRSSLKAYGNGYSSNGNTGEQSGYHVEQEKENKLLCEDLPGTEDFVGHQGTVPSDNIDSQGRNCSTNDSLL
Sequence of D(2) dopamine receptor (Homo sapiens) (P14416 whole entry, looked up): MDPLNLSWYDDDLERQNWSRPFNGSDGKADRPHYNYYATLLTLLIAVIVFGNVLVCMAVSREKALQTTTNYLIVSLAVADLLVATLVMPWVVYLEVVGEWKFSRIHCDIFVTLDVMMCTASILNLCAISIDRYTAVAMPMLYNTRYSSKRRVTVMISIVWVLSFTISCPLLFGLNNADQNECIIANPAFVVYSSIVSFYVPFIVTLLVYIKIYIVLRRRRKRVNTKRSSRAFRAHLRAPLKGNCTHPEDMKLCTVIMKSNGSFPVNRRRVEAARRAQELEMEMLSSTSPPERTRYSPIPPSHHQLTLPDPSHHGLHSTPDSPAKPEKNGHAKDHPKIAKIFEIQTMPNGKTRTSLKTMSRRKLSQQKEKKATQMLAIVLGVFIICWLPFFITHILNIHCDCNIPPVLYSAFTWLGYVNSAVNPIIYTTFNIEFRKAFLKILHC
Sequence of 5-hydroxytryptamine receptor 2A (Homo sapiens) (P28223 whole entry, looked up): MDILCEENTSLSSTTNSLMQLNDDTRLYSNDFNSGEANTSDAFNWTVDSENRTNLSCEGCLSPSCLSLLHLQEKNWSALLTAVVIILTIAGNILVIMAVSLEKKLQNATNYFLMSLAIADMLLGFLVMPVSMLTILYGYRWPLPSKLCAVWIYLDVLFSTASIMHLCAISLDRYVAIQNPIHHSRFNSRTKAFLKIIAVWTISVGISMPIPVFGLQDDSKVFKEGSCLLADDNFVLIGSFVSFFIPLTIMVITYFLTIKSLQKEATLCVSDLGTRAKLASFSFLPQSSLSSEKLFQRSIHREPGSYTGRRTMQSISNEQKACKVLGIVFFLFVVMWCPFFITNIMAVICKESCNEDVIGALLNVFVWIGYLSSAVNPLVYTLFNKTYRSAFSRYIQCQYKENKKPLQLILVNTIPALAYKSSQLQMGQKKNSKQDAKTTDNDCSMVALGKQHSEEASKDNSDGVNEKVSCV
Sequence of KiSS-1 receptor (Homo sapiens) (Q969F8 whole entry, looked up): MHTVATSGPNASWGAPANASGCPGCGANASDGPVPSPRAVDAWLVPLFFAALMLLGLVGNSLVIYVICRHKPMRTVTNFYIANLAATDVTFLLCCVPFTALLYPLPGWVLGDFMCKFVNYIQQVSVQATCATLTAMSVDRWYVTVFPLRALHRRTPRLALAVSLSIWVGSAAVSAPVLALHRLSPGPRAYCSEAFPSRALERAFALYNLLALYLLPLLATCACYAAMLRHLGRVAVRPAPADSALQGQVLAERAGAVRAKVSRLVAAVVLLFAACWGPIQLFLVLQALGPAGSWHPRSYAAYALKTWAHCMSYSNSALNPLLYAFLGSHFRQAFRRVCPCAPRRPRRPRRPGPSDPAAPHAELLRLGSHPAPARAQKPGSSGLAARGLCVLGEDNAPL

Regarding `COCCOCCOCCOCCOC`, the Potency result in test [1], in test [2], in test [3], in [4], in test [5] and in test [6] was “inactive” each time. Moreover, the Potency result in test [7], in test [8], in [9], in test [10], in test [11] and in [12] was “inactive” each time. For the same compound, the Potency result in [13], in test [14], in test [15], in test [16], in test [17] and in test [18] was “inactive” throughout.
For `CC(=C(CCOC(=O)C(C)C)SSC(CCOC(=O)C(C)C)=C(C)N(C=O)Cc1cnc(C)nc1N)N(C=O)Cc1cnc(C)nc1N`, the Potency result in test [1], in test [2], in [3], in test [4], in test [5] and in test [6] was “inactive” in each case. Besides, the Potency entry in test [7], in [8], in [19], in [10], in test [20] and in test [11] was “inactive” in each case. The Potency entry in test [12], in test [14], in [15] and in [17] was “inactive” in each case.
For `CC(=O)c1ccccc1N`, the Potency entry in test [1], in [2], in [3], in test [4], in [5] and in [6] was “inactive” each time. Besides, the Potency result in test [7], in test [8], in [19], in [10], in [20] and in test [11] was “inactive” each time. The Potency result in test [12], in test [13], in test [14], in test [15], in test [16] and in test [17] was “inactive” in each case.
Regarding `CNC(=O)Nc1ccc(Cl)c(Cl)c1`, the Potency entry in [1], in [2], in test [3], in test [4], in [5] and in [6] was “inactive” throughout. Moreover, the Potency result in test [7], in test [8], in test [19], in test [10], in test [20] and in test [11] was “inactive” throughout. The Potency entry in test [12], in test [13], in test [14], in test [15], in [17] and in test [18] was “inactive” in each case.
On to `CC(C)c1cccc(C(C)C)c1N`, for which the Potency entry in test [1], in [2], in test [3], in test [4], in [5] and in test [6] was “inactive” in each case. The Potency result in test [7], in test [8], in test [19], in test [10], in test [20] and in test [11] was “inactive” in each case. The Potency result in test [12], in test [13], in [14], in test [15], in test [16] and in test [17] was “inactive” throughout. Besides, the Potency result in test [18] was “inactive”.
On to `Nc1ncnc2c1ncn2[C@@H]1O[C@H](COP(=O)(O)O)[C@@H](O)[C@H]1O`, for which the Potency entry in [1], in test [2], in test [3], in test [4], in test [5] and in [6] was “inactive” throughout. Besides, the Potency entry in test [7], in [8], in [19], in test [10], in [20] and in test [11] was “inactive” throughout. Further, the Potency result in test [12], in test [14], in test [15] and in test [16] was “inactive” throughout. Also, the figures for the Potency in test [13] and in test [18] were 11.9 µM (active) and 0.944 µM (active), respectively.
In the case of `CCCCOC(=O)CCCCCCCC(=O)OCCCC`, the Potency entry in [1], in [2], in test [3], in [4], in test [5] and in [6] was “inactive” in each case. Besides, the Potency entry in [7], in [8], in test [19], in [10], in [20] and in test [11] was “inactive” in each case. The Potency entry in test [12], in [13], in test [14], in [15], in test [16] and in [17] was “inactive” each time. For the same compound, in test [18], the Potency result is “inactive”.
